Results reported in PubChem BioAssay AID758 (NMMLSC, 2007).
In all, about 190,000 compounds went through this assay and about 110 (0.058%) were called active. Not shown: some 2% with an inconclusive outcome.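 The calls were made as follows: active = fluorescent GTP binding to Rab7 beads changed by at least 20 points from the 100% baseline, either direction, mostly lower; inconclusive = compound itself probably fluorescent, or too few beads counted; inactive = the rest.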 For the sample, actives were picked, then their nearest neighbours and some compounds at random.

tested on: Rab7 GTPase wild type (dog), Bodipy-FL-GTP binding; test: wildtype dog Rab7 nucleotide binding alteration – biochemical, multiplex bead flow cytometry, primary screen (AID 758); conditions: GST-Rab7 beads, fluorescent GTP binding, at 10 µM, actives lie on both sides, untreated = 100%, excess cold GTP = 0%;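 also: median green fluorescence of bound Bodipy-FL-GTP per Rab7 bead population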

GTP binding activity (percent of control), inactive:
COc1cc(NC(=O)COc2ccccc2Cl)ccc1NC(=O)C(C)C 98%, O=C(O)CCCCOn1ccnc1 97%, COc1ccc(-c2[nH]ncc2CN(C)Cc2cccnc2)c(F)c1 96%, Cc1cccc(N2CCN(c3ccc(C(N)=O)cc3[N+](=O)[O-])CC2)c1C 95%, COc1cc(OC)cc(-c2nnc(SCC(=O)Nc3ccc(C(=O)O)cc3)s2)c1 93%, Cc1ccc(CN2CCN(Cc3ccccc3-c3ccco3)CC2CCO)o1 (stereo unspecified) 104%, C/C(CCc1ccccc1)=N\NC(=O)c1ccc(CN2CCOCC2)cc1 103%, CCCNS(=O)(=O)c1ccc(CCC(=O)N2CCCC2)cc1 104%, Cc1ccc(C2CCN(C(=S)Nc3cccc(Cl)c3)C2)cc1 (stereo unspecified) 101%, Cc1ccccc1OCCC(=O)OCC(=O)NC(C)c1ccccc1 (stereo unspecified) 95%, COc1ccc(NS(=O)(=O)c2cc(NC(=O)CC(=O)c3ccc([N+](=O)[O-])cc3)ccc2C)cc1 106%, CC(C)N1CCC(N2CCN(Cc3cccnc3)CC2CCO)CC1 (stereo unspecified) 104%, Cc1ccc(/C=N/NC(=O)Cn2ccc(C(F)(F)F)n2)o1 105%, O=C(C1CCN(C2CCN(Cc3ccc4cc(F)ccc4n3)CC2)CC1)N1CCCC1 98%, Cc1cc(=O)n2[nH]c(-c3sccc3-n3c(C)ccc3C)cc2n1 91%, COC(=O)c1ccc(COC(=O)c2cnccn2)cc1 105%, NC(N)=N/N=C/c1ccc(Cl)c([N+](=O)[O-])c1 103%, Cc1ccc(OCCCC(=O)NC(C)c2ccccc2)c(C)c1 (stereo unspecified) 97%, COCCCNc1nc2c(-c3cccc(C(F)(F)F)c3)nnn2c2ccccc12 105%, O=C(c1snnc1-c1ccccc1)N1CCOCC1 100%, C[C@H](NC(=O)c1ccccc1Cl)C(=O)OCCOc1cccc(Cl)c1 94%, Cc1nc2sc3c(c2c(=O)n1NC(=O)CCl)CCCC3 90%, Cc1ccc(C2NC(C(=O)O)CS2)cc1 (stereo unspecified) 103%, CC(=O)c1cccc(NC(=O)[C@@H](NC(N)=O)C(C)C)c1 96%, CCOC(=O)/C(C#N)=C/c1cn(CCC(=O)O)nc1-c1ccc(Br)cc1 102%, Fc1cc(Br)ccc1NC(=S)Nc1cccnc1 104%, O=C(NNC(=S)NCc1ccco1)C(c1ccccc1)c1ccccc1 105%, CC(OC(=O)CCc1nc(=O)c2ccccc2n1C)C(=O)NCc1ccc2c(c1)OCO2 (stereo unspecified) 97%, S=C(NCCc1ccccc1)N1CCn2cccc2C1c1ccncc1 (stereo unspecified) 91%, c1ccc2c(c1)OCCOCCOCCO2 99%, OCC1(Cc2ccccc2C(F)(F)F)CCN(Cc2cccc3cnccc23)CC1 96%, COC(=O)CCC(=O)N1CCCC(CO)(Cc2ccccc2)C1 (stereo unspecified) 98%, COc1ccc(NC(=O)c2c(SC)nsc2SC)cc1 103%, Cc1nnc(SCC(=O)NNC(=O)c2ccc(Cl)cc2)n1CC1CCCO1 (stereo unspecified) 100%, COc1ccc(-c2[nH]ncc2CN(Cc2nccn2C)C(C)C)cc1F 100%, CCOC(=O)C1(CCOc2ccccc2)CCN(C(=O)c2cncs2)CC1 93%, CC1(C)C2CCC1(C)C(OC(=O)c1ccc(O)cc1)C2 (stereo unspecified) 97%, Cc1ccccc1-n1nc(SCC(=O)O)sc1=S 99%, CC(C)(C)NC(=O)COC(=O)c1cc(Cl)ccc1[N+](=O)[O-] 102%, O=C(O/N=C(/c1ccccc1)c1ccncc1)c1ccccc1[N+](=O)[O-] 95%, CCOCCCNCc1cc(Br)ccc1OCC 95%, CN(CCc1cnn(C)c1)Cc1cn(C)nc1-c1ccccc1F 100%, O=C(Nc1ccccc1F)c1ccccc1-c1ccc(C(F)(F)F)cc1 103%, CCCCCC1CCC(c2nnc(SCC(C)=O)o2)CC1 (stereo unspecified) 104%, CCN(CC(=O)Nc1ccc(Cl)c(S(=O)(=O)N(C)C)c1)Cc1nc2ccccc2c(=O)[nH]1 105%, O=C(O)/C=C/C(=O)NNc1ccc([N+](=O)[O-])cc1 96%, C/C(=N\Nc1nc(N2CCOCC2)nc(N2CCOCC2)n1)c1ccc([N+](=O)[O-])cc1 96%, COCCN(CCOC)S(=O)(=O)c1ccc(C(=O)Nc2nc3c(s2)CCc2ccccc2-3)cc1 99%, Cc1ccc(NC(=O)Cn2c(=O)n(CCC(=O)NC3CCN(Cc4ccccc4)CC3)c(=O)c3ccccc32)cc1 102%, CNc1nc2c(C)cccn2c(=O)c1C=Nc1ccc(OC)cc1 90%, Cc1cccc(N2CCN(c3ccc(NC(=O)/C=C\C(=O)O)cc3)CC2)c1 97%, Cc1ccc(N2C(=O)C(CC(=O)Nc3cccc(F)c3)N(CCc3ccncc3)C2=O)cc1 (stereo unspecified) 97%, CN1CCN(S(=O)(=O)c2cccc(C(=O)O)c2)CC1 98%, O=C(CO/N=C/c1ccccc1OC(F)F)NC1CCCC1 103%, Cn1cnnc1SCC(=O)Nc1ccc(N2CCOCC2)cc1 98%, CCCCC(CC)CNC(=O)C(=O)C1C(=O)Nc2ccccc21 (stereo unspecified) 103%, OCCNCc1cccc(OCc2ccccc2Cl)c1 97%, COc1ccc(/C=N/S(=O)(=O)c2ccccc2)cc1OC 97%, COc1cc2[nH]c(=O)n(Cc3ccc(C(=O)NC4CCN(Cc5ccccc5)CC4)cc3)c(=O)c2cc1OC 104%, CN(C)S(=O)(=O)c1cccc(NC(=S)NCc2ccc3c(c2)OCO3)c1 104%, CCn1c(SCc2ccccc2)nc2c(c1=O)SCC2 94%, O=C(NNC(=O)C1C2CCC(C2)C1C(=O)O)c1ccc(Cl)cc1 (stereo unspecified) 103%, Cc1ccccc1NS(=O)(=O)CCCCC(Cl)(Cl)Cl 96%, CC1(C)CC(N(Cc2ccccc2)C(=O)Cc2ccccc2)CCO1 (stereo unspecified) 101%, CC(CC(=O)Nc1ccccc1)n1ccnc1 (stereo unspecified) 96%, O=C(CN1CCCC1)N1CCN(c2ccccc2)CC1 99%
